Screening data from PubChem BioAssay.
Not all results are given here.
aSyn UTR act – Activators via SNCA 5'UTR binding, MLPCN | alpha-synuclein 5'UTR reporter, activators screen | activity score, % (tested at 7.5 µM), hits read low | actives 7.1% (n = 300,000); in the data active means activity score below about -60%
Large screens that a line does not name were inactive.

CCN(CC)c1ccc(C(=O)Nc2ccccc2)cc1[N+](=O)[O-]	aSyn UTR act -151.5
Cc1ccc2nc(NC(=O)[C@H](C)N3C(=O)C4CC=CCC4C3=O)sc2c1 (stereo partly specified)	none
CCc1ccc(/C=C/c2c([N+](=O)[O-])c(=O)n(C)c(=O)n2C)cc1	aSyn UTR act -62
COP(=O)(OC)C(Nc1ccc(C)cc1)c1ccc([N+](=O)[O-])cc1 (stereo unspecified)	aSyn UTR act -159
O=C(Nc1nc2ccc(Cl)cc2s1)c1cccc(N2C(=O)CCC2=O)c1	aSyn UTR act -78
O=C(Cn1cnc2ccccc2c1=O)Nc1ccc2c(c1)OCO2	aSyn UTR act -120
CC(C)(C)C(=O)OCc1nc(-c2ccc(Cl)cc2)cs1	aSyn UTR act -133.1
Cc1ccc(OCCNC(=O)c2ccc(C)cc2)cc1	aSyn UTR act -148
CSc1ccccc1C(=O)Nc1nc2ccccc2[nH]1	aSyn UTR act -132.9
Cc1cc(NC(=O)NC(=O)c2ccccc2)no1	aSyn UTR act -119.9
N/C(=N\OC(=O)Nc1ccccc1)c1ncc([N+](=O)[O-])s1	aSyn UTR act -94
CN=C(Nc1ccc(Cl)cc1)c1ccc(C(F)(F)F)cc1	aSyn UTR act -91.7
CCCCCc1ccc(-c2cn(Cc3ccc(C)cc3)nn2)cc1	aSyn UTR act -99
CCc1nnc(NC(=O)c2csc3c2CCC(C)C3)s1 (stereo unspecified)	aSyn UTR act -67
N/C(=N\OC(=O)c1ccccc1)c1cccnc1	aSyn UTR act -128.2
c1ccc(Cc2cc(-c3ccccc3)on2)cc1	aSyn UTR act -130
C=CCc1cccc(C=Nc2cccn3cc(-c4ccccc4)nc23)c1O	aSyn UTR act -88.5
COc1cc(NC(=O)c2ccc3snnc3c2)cc(OC)c1	aSyn UTR act -64.6
CCOc1ccc(-c2nc(CSCC(=O)N3CCN(c4cccc(OC)c4)CC3)c(C)o2)cc1	none
CC(=O)c1ccc2noc(-c3cccc(C)c3)c2c1	aSyn UTR act -99.1
Cn1c(C(=O)N2COCC2(C)C)cc2c(=O)n3ccccc3nc21	aSyn UTR act -80.9
COc1cccc(NC(=O)C2Cc3ccccc3CN2C(=O)c2ccco2)c1 (stereo unspecified)	aSyn UTR act -94.1
Cc1noc(C)c1C(=O)Nc1nc2ccc(S(C)(=O)=O)cc2s1	aSyn UTR act -70.1
O=C(NCC1COc2ccccc2O1)c1cccs1 (stereo unspecified)	aSyn UTR act -64
O=C(NNC(=S)Nc1ccccc1Cl)c1ccccc1Br	aSyn UTR act -94
Fc1ccc(-c2csc(N3CCC(c4ccccc4)C3)n2)cc1 (stereo unspecified)	aSyn UTR act -198.6
Cc1ccc(SCc2nc3ccccc3[nH]2)cc1	aSyn UTR act -128.0
C=CCNc1nc(-c2ccc(O)c(C(N)=O)c2)cs1	aSyn UTR act -78
c1ccc(N2CCN(c3nc4cc5c(cc4s3)OCCO5)CC2)cc1	aSyn UTR act -156.8
Cc1ccnc(N/N=C/c2ccccc2)n1	aSyn UTR act -90
COc1ccc(/C(N)=N/OC(=O)c2ccc3c(c2)OCO3)cc1	aSyn UTR act -98
CC(=O)Nc1ccc2nc(-c3ccccn3)[nH]c2c1	aSyn UTR act -158.2
CC(=O)O/N=C(\N)c1ccc(-c2csnn2)cc1	aSyn UTR act -128
COC(=O)c1ccc2nc(-c3cccc(N)c3)cn2c1	none
Cc1ccn2cc(-c3cccc(NC(=O)C(C)C)c3)nc2c1	aSyn UTR act -107
Cc1ccc2oc(-c3cccc(NC(=O)C4CCCO4)c3)nc2c1 (stereo unspecified)	aSyn UTR act -181
CC(C)C(=O)Nc1cccc(-c2csc(-c3ccccc3)n2)c1	aSyn UTR act -70
CCOC(=O)c1sc(NC(=O)c2cc3ccccc3o2)nc1C	aSyn UTR act -113
COc1ccccc1C1C=C(c2ccc(C)cc2)Nc2nnnn21 (stereo unspecified)	aSyn UTR act -128
Oc1c(C(c2ccccc2Cl)N2CCCC2)ccc2cccnc12 (stereo unspecified)	none
O=C(c1ccc(-n2cccn2)cc1)N1CCc2ccccc2C1	aSyn UTR act -63.2
O=C(N/N=C/c1cnc2ccccc2n1)c1cccc(F)c1	aSyn UTR act -120
CCOc1ccc2c(=O)c(Oc3ccccc3OCC)coc2c1	aSyn UTR act -100
CCCCCN1C=CC(=C2C(=O)c3ccccc3C2=O)C=C1	none
Cc1ccc(NC(=O)Nc2ccc(F)cc2)nc1	aSyn UTR act -108
CCOc1ccc(NC(=O)c2ccc(F)cc2F)cc1	aSyn UTR act -103.3
O=C(CSc1nnc(-c2cccc(Cl)c2)o1)Nc1ccc2c(c1)OCCO2	aSyn UTR act -180
Cc1sc2c(c1C)C(=O)NC(c1cccc(O)c1)N2 (stereo unspecified)	aSyn UTR act -233.3
Cc1ccccc1OCc1nc(-c2ccc(NC(=O)c3cccs3)cc2)no1	aSyn UTR act -277
O=c1c2cc(-c3ccccc3)sc2ncn1/N=C/c1ccco1	aSyn UTR act -140.3
CC(=Nc1cccc(O)c1)c1sc2ccccc2c1O	aSyn UTR act -235.5
C=C(C)COc1ccc(-c2[nH]ncc2-c2ccc(Br)cc2)c(O)c1	none
O=C(CCc1nnc(C2(c3ccc(Cl)cc3)CCC2)o1)N1CCCC1	aSyn UTR act -71.9
C/C(N)=C(/C#N)C(=O)COC(=O)c1cc(C)n(-c2ccc(F)cc2)c1C	aSyn UTR act -109
COc1ccc(C(=O)Nc2ccccc2C(=O)Nc2ccncc2)cc1	aSyn UTR act -104.6
O=C(NC(=S)Nc1ccccc1O)c1ccccc1Cl	aSyn UTR act -127
N/C(=N\OC(=O)c1ccc(F)cc1)c1ccc(Br)cc1	aSyn UTR act -143
CC(C)(C)c1ccc(SCCc2cccnc2)cc1	aSyn UTR act -123
O=S(=O)(c1cccs1)N1CCCc2cccc(O)c21	aSyn UTR act -82
O=C(NC1CC1)c1c(O)c2ccccc2[nH]c1=O	aSyn UTR act -67.9
Cc1cc(Br)ccc1OCC(=O)NC1CCCC1	aSyn UTR act -66
Clc1ccc(OCc2cn3cccnc3n2)c2ncccc12	aSyn UTR act -64.2
COc1cc(OC)cc(C(=O)Nc2ccc(NC(=O)c3ccco3)c(C)c2)c1	aSyn UTR act -123
Cc1ccc(-c2cc(C(=O)NC3=NCCS3)c3ccccc3n2)cc1C	aSyn UTR act -167.5
CC(=O)n1nc(-c2ccc(Cl)cc2)nc1NCc1ccco1	aSyn UTR act -117
Nc1c(-c2ccccc2)cnn1-c1cccc([N+](=O)[O-])c1	aSyn UTR act -92
O=C(Nc1ccc(Cl)cc1)OCc1cncs1	aSyn UTR act -118.5
COc1ccccc1/C=N/N(C(C)=O)c1nc(-c2ccc(F)cc2)cs1	aSyn UTR act -121.2
COc1cc(/C=N/NC(=O)Nc2ccccc2)ccc1OC(C)=O	aSyn UTR act -187.8
COC(=O)c1sc(Nc2ccccc2)nc1C	aSyn UTR act -156.7
COC(=O)C(=Cc1ccccc1[N+](=O)[O-])C(=O)OC	aSyn UTR act -239.8
CCc1cccc2c1Sc1ccccc1CC2N1CCNCC1 (stereo unspecified)	none
C/C(=N\OC(=O)c1ccccc1)c1cc(-c2ccc(Cl)cc2)no1	aSyn UTR act -152
Cc1ccc(NC(=S)NC(=O)C2CC2)c(C)c1	aSyn UTR act -119
CCOn1c(=O)c(-c2cc3ccccc3o2)[n+]([O-])c2ccccc21	aSyn UTR act -117
